The panel holds about 83,000 compounds, 20% with a hit somewhere; the sample as a whole holds those more often.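 For each line, cells grew in 96-well plates with the test compound present at a single concentration for 48 hours.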 Values without a mark were called inactive. Calls of active or inactive are those of the source. How the source made its calls: active means growth percent below 10; inactive means the rest.
Columns and labels:
Test in all cases: NCI-60 one-dose screen, 48 h (100 = growth as untreated, 0 = no growth, -100 = all killed)
DU-145 prostate = settings: 10 µM unless noted
K-562 leukemia = settings: 10 µM unless noted
MALME-3M melanoma = settings: 10 µM unless noted
MDA-MB-231 breast = settings: 10 µM unless noted
RXF 393 renal = settings: 10 µM unless noted
SF-268 CNS = settings: 10 µM unless noted
SF-295 CNS = settings: 10 µM unless noted
SF-539 CNS = settings: 10 µM unless noted
UACC-257 melanoma = settings: 10 µM unless noted
M14 melanoma = settings: 10 µM unless noted
HCT-15 colon = settings: 10 µM unless noted
HT29 colon = settings: 10 µM unless noted
SNB-75 CNS = settings: 10 µM unless noted
SNB-19 CNS = settings: 10 µM unless noted
U251 CNS = settings: 10 µM unless noted
SK-MEL-5 melanoma = settings: 10 µM unless noted
UACC-62 melanoma = settings: 10 µM unless noted
LOX IMVI melanoma = settings: 10 µM
SK-MEL-28 melanoma = settings: 10 µM unless noted
PC-3 prostate = settings: 10 µM unless noted

SMILES	growth (DU-145 prostate)	growth (K-562 leukemia)	growth (MALME-3M melanoma) [%]	growth (MDA-MB-231 breast)	growth (RXF 393 renal)	growth (SF-268 CNS) [%]	growth (SF-295 CNS)	growth (SF-539 CNS)	growth (UACC-257 melanoma)	growth (M14 melanoma)	growth (HCT-15 colon)	growth (HT29 colon)	growth (SNB-75 CNS) [%]	growth (SNB-19 CNS) [%]	growth (U251 CNS) [%]	growth (SK-MEL-5 melanoma)	growth (UACC-62 melanoma) [%]	growth (LOX IMVI melanoma) [%]	growth (SK-MEL-28 melanoma) [%]	growth (PC-3 prostate) [%]
Cc1ccc(C)c(CCO)c1	93%	116%	106	92.6%	103%	96.1	102%	97.2%	94.8%	108%	112%	109%	95.7	101	90.6	90.7%	103	100	105	–
CN1C(=O)NC(c2ccc(Cl)cc2)(c2ccc(Cl)cc2)C1=O	102%	70.1%	108	99.8%	62%	102	102%	111%	118%	100%	106%	93%	84.2	105	–	98.9%	83.8	96.2	102	84.6
CC(c1ccccc1)N1C(=O)CSC1=S (configuration not stated)	26.9%	5.61% (active)	79.3	29.9%	-25% (active)	24.9	101%	-59.7% (active)	55.3%	28.7%	9.14% (active)	1.08% (active)	19.9	104	17.3	34.8%	34.5	16.1	46.9	–
CCOC(=O)N[C@H]1CCc2cc(OC)c(OC)c(OC)c2-c2ccc(SC)c(=O)cc21	0.871% (active)	9.44% (active)	51.4	-22% (active)	10.7%	23	3.33% (active)	-21.9% (active)	71%	4.1% (active)	7.82% (active)	7.57% (active)	44.3	30.8	–	-51.3% (active)	39.9	22.4	60.1	27.7
Nc1ccccc1SC1CC(=O)N(c2ccc(Cl)c(Cl)c2)C1=O (configuration not stated)	113%	122%	177	94.4%	130%	97.6	127%	83.1%	-6.15% (active)	94.8%	118%	96.2%	79.9	96.6	103	104%	87.6	98.5	108	–
CC(=O)OC/C(C)=C\CC(C)COC(C)=O (configuration not stated)	114%	103%	102	99.7%	97.1%	109	94.6%	116%	102%	96.4%	98.8%	113%	81.5	94.9	–	104%	101	98.8	94.6	93.9
C/C=C/C1OCC(CC)C(CCC)O1 (configuration not stated)	115%	89.3%	114	100%	124%	101	113%	99.1%	93.5%	104%	111%	105%	90.2	99.7	104	–	101	113	112	98.9
Clc1ccc(-c2noc(/C=C\c3ccccc3)n2)cc1	108%	94.6%	95	109%	104%	106	89.9%	101%	104%	101%	95%	102%	103	102	–	97.6%	100	97.5	106	102

— PubChem BioAssay (NCI)
